Screens from PubChem BioAssay.
HTT aggregate – reduces HttQ103-GFP aggregates in PC12 cells. PC12 HttQ103-GFP aggregates, Acumen cytometry, 40 h. Potency, µM (top dose mostly 46.1 µM), without a hit: at the top dose activity change, negative = inhibition, actives largely listed as inhibitors. AID 1688. actives 1.1% (n = 220,000); note: % is set by controls: 0 for no effect and ±100 for the full control effect; nearly all actives have a fitted effect of over 60% in size
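Aggregate formation scored by laser-scanning cytometer (488 excitation, 500–530 emission) in lysed PC12 cells expressing Q103-GFP after 100 nM tebufenozide induction; library tested in dose series, with ATPLite reagent added in the multiplex.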
HTT cytoprotect – protects HTT-Q103 PC12 cells, measured by ATP. actives 0.14% (n = 230,000). Potency, µM (highest dose often 56.4 µM), without a hit: cytoprotection (ATP increase), hits mostly activators. PC12 HTT-Q103 induced, cytoprotection, ATP luminescence, 40 h; note: % of control where 0% means no effect; nearly all actives have a fitted effect of over 45% in size
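ATP quantification (ATPlite) reports survival of PC12 cells in which tebufenozide, 100 nM final, switches on Htt exon 1 with 103 glutamines linked to GFP; compounds are titrated.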
ERK EGF block – blocks ERK signaling stimulated by EGF | HEK293-V1b, EGF-stimulated phospho-ERK AlphaScreen | Potency, µM (doses to about 11.5 µM), without a hit: top-dose activity change, negative = inhibition, hits mostly inhibitors | actives 0.41% (n = 130,000);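 note: plate controls were stimulated vehicle wells for no effect and unstimulated vehicle basal for full effect; nearly all actives have a fitted effect of over 55% in size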
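Readout: AlphaScreen signal for phosphorylated ERK in lysed HEK293 cells stably expressing V1b. Stimulus 25 nM EGF, 5 min, following 30 min compound exposure. Data scaled to DMSO basal and full EGF activation.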
Starred values were filed as active, the others as inactive; ? = inconclusive; . = no result shown; [ ] = remark or other dose. Sampled rows, rich in hits. Any-hit rate of the full collection: about 1.4%. Calls come from the whole dose curve; as a rule, active = well fitted curve in the direction sought with a large enough effect; inconclusive = small, poorly fitted or top-dose-only effect, or another doubt; inactive = no such curve, though single readings can be large; an effect the other way counts as inactive or inconclusive. Potency is the fitted concentration of half-maximal effect.

SMILES	HTT aggregate	HTT cytoprotect	ERK EGF block
O=C(C[C@@H](c1ccccc1)N1CCCCC1)c1ccccc1	.	7%[10 µM]	.
[N-]=[N+]=NCC1OC(n2cnc3c(=O)[nH]c(N)nc32)C(O)C1O (configuration not stated)	.	.	15%
CC(=O)OC/C=C(C)/C=C/C=C(C)/C=C/C1=C(C)CCCC1(C)C	.	9%	-3%
COc1ccc(-c2nc3cnc(OC)nc3n(C[C@H]3CCCO3)c2=O)cc1	.	-193%	.
Cn1c(=O)c(-c2ccc(Cl)cc2)nc2cnc(N3CCOCC3)nc21	.	-8%	.
Cc1cc(NC(c2cccnc2)c2ccc3cccnc3c2O)no1 (configuration not stated)	?	-86%	.
CCC(=O)NC(c1ccccc1OC)c1ccc2cccnc2c1O (configuration not stated)	3.2µM*	-72%[10 µM]	?
CCNc1ncc2nc(-c3ccc(F)cc3)c(=O)n(Cc3ccc(F)cc3)c2n1	.	16%	.
N#Cc1cccc(NC(=O)N2CC[C@@]3(CCCN(C(=O)c4csnn4)C3)C2)c1	.	?	-16%
C[N+]1(CC2COC(c3ccccc3)(C3CCCCC3)O2)CCCCC1 (configuration not stated)	-24%	-59%	.
O=C(ONC1=NCCCCC1)c1ccc(Cl)cc1	2%	16%	.
COC(=O)C1(Cc2ccccc2)C2c3cc(C(=O)N4CCCC4)n(Cc4ccc(OC(F)(F)F)cc4)c3CC2CN1C(=O)c1ccccc1 (configuration not stated)	.	14%	-3%
COc1cc2c(cc1OC)C(C)N(C(C)=O)CC2 (configuration not stated)	-23%	7%[10 µM]	0%
COc1ccc(CCN2C(=O)CC(N3CCOCC3)C2=O)cc1 (configuration not stated)	-1%	1.3µM*	7%
Cc1[nH]c2ccccc2c1/C=N/n1cnnc1	-6%	-14%[10 µM]	.
Cc1cc2c(nc1C)CCCN2C[C@H](C)O/N=C\[C@@H](C)[C@H](OCc1ccccc1)C(C)C	.	1%[10 µM]	.
CCC(C)Nc1ncnc2c1cnn2Cc1ccc(Cl)cc1 (configuration not stated)	25µM*	-41%	.
CCCS(=O)(=O)NCCc1csc(-c2cccnc2)n1	.	-1%	.
O=C1C(=O)c2ccccc2C(O)=C1C(CCc1ccccc1)C1=C(O)c2ccccc2C(=O)C1=O	.	-8%[10 µM]	.
NC1=NC(=O)/C(=C\c2cccnc2)S1	8.9µM*	-20%	2%
CCOc1ccc(Nc2nc(Cc3nnc(SCC(=O)c4ccc(C)c(C)c4)o3)cs2)cc1	10µM*	-16%	.
NC(=O)c1sc2nc3c(c(-c4cccs4)c2c1N)CCCC3	.	16µM*	-6%
Cc1nc2ccccc2c2oc(C(=O)NCc3ccccn3)cc12	?	4%	.
Cc1nn(-c2ccccc2)c(C)c1/C=N/N1CCN(Cc2ccccc2)CC1	.	-34%	?
CC(=O)OCC(=O)[C@]12OC(C)(C)O[C@@H]1C[C@H]1[C@H]3CC=C4C[C@@H](O)CC[C@]4(C)[C@H]3CC[C@]12C	.	4%[10 µM]	.
SMILES	HTT aggregate	HTT cytoprotect	ERK EGF block
CCc1cccc(C)c1NC(=O)c1cc(C)oc1C	1.3µM*	1%[0.074 µM]	.
COc1cccc(Cn2c(=O)c(-c3cc(F)cc(F)c3)nc3cnc(N(C)C)nc32)c1	.	2%	.
CC(=O)/C=C/n1c(=S)oc2ccccc21	7.1µM*	-96%[10 µM]	1%
CC1=CC(=C2C=CC(=O)C=C2)C=C(C)N1C	16%[9.22 µM]	10%[10 µM]	-3%[57.5 µM]
C=C(C(C)=O)C(O)c1ccc(C(F)(F)F)cc1 (configuration not stated)	.	19%	-4%
CNC(=O)[C@]1(C)C[C@H]1[C@H](NC(=O)[C@]1(C)C[C@H]1[C@H](NC(=O)[C@]1(C)C[C@H]1[C@H](NC(=O)[C@]1(C)C[C@H]1[C@H](NC(=O)OCc1ccccc1)c1ccccc1)c1ccccc1)c1ccccc1)c1ccccc1	.	-1%	-3%
CCc1ncnc2cc(OC)c(OC)cc12	-3%	-15%	.
CCOC(=O)Cc1csc(Nc2ccc(Cl)cc2)n1	-7%	5%[1.9 µM]	-8%
O=C(Nc1ccc(Cl)c(Cl)c1)Nc1nnc(-c2ccncc2)s1	?	-3%[10 µM]	-7%
Cn1c(Oc2ccc(F)cc2)c(C=O)c2ccccc21	-30%	-49%	-2%
Cc1ccnc(N/N=C/c2ccccc2)n1	2%	-8%[10 µM]	4%
Cc1cc(N2CCN(C(c3ccccc3)c3ccccc3)CC2)n2ncnc2n1	13%	-9%	.
O=c1c2cc(Cl)ccc2nc(-c2ccccc2)n1O	?	-1%[10 µM]	-4%
Cc1ccccc1Nc1ncnc2c1cnn2-c1ccccc1	?	-29%[10 µM]	.
C[C@H]1Cc2c(-c3ccccc3)nc3c(c2CO1)CN(C(=O)c1cc(I)ccc1F)CC3	.	-20%[10 µM]	.
Cn1c(Sc2ccc(Br)cc2)c(C=O)c2ccccc21	10µM*	-60%	.
COc1ccccc1CCn1c(=O)cnc2cncnc21	.	-79%	.
Clc1ccc2[nH]c3c(N4CCC5(CC4)OCCO5)ncnc3c2c1	8.9µM*	-98%	.
CC1(C)N=C(N)N=C(N)N1CCCCc1ccccc1	.	-30%[10 µM]	.
c1cncc(CNc2cc(-c3ccoc3)ncn2)c1	.	-9%	.
O=S(=O)(Cc1ccccc1)c1nnnn1C1CCCCC1	.	-4%	-5%
Clc1ccc(Nc2ncnc3ccc(Br)cc23)cc1	4%	-19%	.
CC1(C)Cc2c(sc3c2c(=N)n(Cc2ccco2)c(=O)n3Cc2ccccc2)CO1	?	-25%	.
COc1ccc(C)cc1C(=O)CCC(=O)Nc1ccccc1N1CCOCC1	13µM*	17%[10 µM]	.
O=C(O)/C=C\c1cnc[nH]1	.	-6%[1.9 µM]	.
SMILES	HTT aggregate	HTT cytoprotect	ERK EGF block
COc1cc2c(Nc3ccc(Br)cc3F)ncnc2cc1OCC1CCN(C)CC1	13µM*	-94%	.
CC(=O)OCC1=C(C(=O)O)N2C(=O)C(NC(=O)CSc3ccncc3)[C@@H]2SC1 (some centres not stated)	.	?	11%
C/C(=N\NC(N)=S)C1(C)CCCCC1	4%	.	-8%
COC(=O)c1ccccc1NC(=O)C1CCC(=O)N1S(=O)(=O)c1ccc(C)cc1 (configuration not stated)	18%	-8%	.
CC1(C)c2ssc(=S)c2-c2ccccc2N1C(=O)CSC1=NCCS1	-9%	?	.
CCc1ccc2c(O)c3c(cc2c1C(=O)OC)C(=O)c1c(O)ccc(O)c1C3=O	.	-71%	18%
CC(=O)N(C(C)=O)c1ncc2c([nH]c3ccccc32)c1C#N	3.2µM*	-5%	.
CO[C@H]1/C=C/O[C@@]2(C)Oc3c(C)c(O)c4c(O)c(c(/C=N/N5CCN(C)CC5)c(O)c4c3C2=O)NC(=O)/C(C)=C\C=C\[C@H](C)[C@H](O)[C@@H](C)[C@@H](O)[C@@H](C)[C@H](OC(C)=O)[C@@H]1C	.	5%	.
COc1ccc(N=Cc2cc3c(cc2O)OC(N)=C(C#N)C3c2ccccc2)cc1 (configuration not stated)	7.9µM*	7%[1.9 µM]	-1%
CCc1c(C)nc2ncnn2c1NCCc1ccccc1	10µM*	-37%	.
Cc1csc2c(N3CCN(C(=O)NC(C)(C)C)CC3)ncnc12	4%[9.22 µM]	27%[10 µM]	7%[57.5 µM]
COc1ccc2[nH]c(=O)c(CN(CC3CCCO3)C(=O)Nc3ccc(F)cc3)cc2c1 (configuration not stated)	11µM*	5%[10 µM]	.
C/C(=C1/C(=O)N(c2ccc([N+](=O)[O-])cc2)N=C1c1ccccc1)N(C)C	13µM*	-38%	.
CC(=O)[C@@]1(O)CC[C@@H]2[C@@H]3CCC4=CC(=O)CC[C@@]4(C)[C@H]3CC[C@]21C	.	-1%[1.9 µM]	.
